nsP2pro primary: blocks chikungunya virus nsP2 protease peptide cleavage. 31,000 compounds, 1.1% hits. Q8JUX6. FRET peptide cleavage, nsP2pro, fluorescence 1 h. Potency, µM (highest dose often 24.9 µM), for inactives: at the top dose activity change, negative = inhibition, usual class: inhibitors; also: nearly all actives have a fitted effect of over 60% in size
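Enzyme 150 nM, substrate 2.5 uM (both final); Tris-HCl 10 mM pH 8.0 + 0.01% Tween 20; cpd up to 25 uM, 7 pts; 15 min preinc., 1 h RT; fluorescence ex 525/em 598.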
CHIKV nsP2 cell: inhibits CHIKV nsP2 protease in cells; shares compounds with nsP2pro primary; cell-based CHIKV nsP2 protease reporter assay; Potency, µM (highest dose often 51.1 µM), for the others: top-dose activity change, negative = inhibition, most hits filed as inhibitors; 450 compounds, 10% hits; AID 1964100; also: nearly all actives have a fitted effect of over 70% in size
NSP2 full ctr: inhibits full-length CHIKV NSP2 enzyme; shares compounds with nsP2pro primary; 410 compounds, 39% hits; Full-length CHIKV NSP2 protease enzymatic counterscreen; AID 1964101; Potency, µM (highest dose often 50.7 µM), for the others: top-dose activity change, negative = inhibition, hits mostly inhibitors; also: nearly all actives have a fitted effect of over 65% in size
Furin counter: human furin inhibition, counterscreen for nsP2pro inhibitors; shares compounds with nsP2pro primary; Recombinant human furin enzymatic counterscreen, fluorogenic substrate; Potency, µM (doses to about 50.6 µM), without a hit: at the top dose activity change, negative = inhibition, actives largely listed as inhibitors; 410 compounds, 6% hits; AID 1964102
NS23 peptide cs: selectivity test for CHIKV nsP2 protease inhibitors: endogenous NS2/3 peptide; Purified CHIKV nsP2 protease, endogenous NS2/3 peptide cleavage; shares compounds with nsP2pro primary; Potency, µM (highest dose often 51 µM), inactives show top-dose activity change, negative = inhibition, most hits filed as inhibitors; 410 compounds, 34% hits; also: nearly all actives have a fitted effect of over 55% in size
Papain cs: selectivity counter-screen for CHIKV nsP2 protease inhibitors: papain; shares compounds with nsP2pro primary; purified papain protease activity, enzymatic inhibition; Potency, µM (doses to about 51 µM), without a hit: at the top dose activity change, negative = inhibition, actives largely listed as inhibitors; 410 compounds, 5% hits; AID 1964104
Target sequence (P00784 whole entry, looked up): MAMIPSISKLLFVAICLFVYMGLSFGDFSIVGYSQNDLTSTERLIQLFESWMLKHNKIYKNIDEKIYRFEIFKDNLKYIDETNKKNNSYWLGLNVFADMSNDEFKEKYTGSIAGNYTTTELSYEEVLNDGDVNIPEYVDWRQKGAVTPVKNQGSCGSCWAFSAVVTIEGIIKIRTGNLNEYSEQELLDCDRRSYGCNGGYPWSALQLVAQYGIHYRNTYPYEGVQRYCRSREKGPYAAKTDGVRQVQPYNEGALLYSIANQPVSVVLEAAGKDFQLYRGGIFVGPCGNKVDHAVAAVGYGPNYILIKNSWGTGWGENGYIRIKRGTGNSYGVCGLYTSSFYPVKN
nsP2pro conf qHTS: CHIKV nsP2 protease inhibition, confirmatory qHTS; 410 compounds, 43% hits; CHIKV nsP2 protease enzymatic activity, qHTS; shares compounds with nsP2pro primary; Potency, µM (highest dose often 25.5 µM), inactives show at the highest dose activity change, negative = inhibition, actives largely listed as inhibitors; AID 1964105; also: nearly all actives have a fitted effect of over 75% in size
HCV NS3 counter: selectivity counter-screen for CHIKV nsP2 protease inhibitors: HCV NS3/4A | shares compounds with nsP2pro primary | Potency, µM (highest dose often 50.9 µM), hits mostly inhibitors | HCV NS3/4A protease biochemical counterscreen | 410 compounds, 20% hits; also: nearly all actives have a fitted effect of over 55% in size
Active calls of the source: *; i = inactive; ? = inconclusive; ! = repeats disagree; [ ] = dose if it differs, or a comment. Shown is part of a subset that was picked to be rich in hits. Calls follow the shape of the full dose curve. % is scaled to controls: 0 for no effect and ±100 for the full control effect; potency is read from the fitted curve at half-maximal effect.

SMILES	nsP2pro primary	others
Cc1ccc(NS(=O)(=O)c2cc3c(cc2NC(C)C)NC(=O)CC3)cc1C	-12%
C=C1CC23CC1CCC2C12OC(=O)C(C)(C(O)CC1O)C2C3C(=O)O (stereo not drawn)	?	CHIKV nsP2 cell=5%[33.5 µM];NSP2 full ctr=1%[33.5 µM];Furin counter=2%[33.5 µM];NS23 peptide cs=-5%[33.5 µM];Papain cs=-6%[33.5 µM];nsP2pro conf qHTS=-20%[16.7 µM];HCV NS3 counter=i
CC(C)N1C[C@@H]2OCC(=O)N(Cc3ccccc3)[C@@H]2C1	-19%[39.2 µM]
Cn1nccc1OCc1cn2c(=O)n(C)cc(-c3ccc(F)cc3)c2n1	-30%[39.2 µM]
COc1ccc(CCNc2ncnc3c2CN(c2ccc(C)cc2)C(=O)CN3C)cc1	3%
CCc1cc(C(=O)N2CCN(c3ccccc3)CC2)no1	-2%
COc1ccc(CCNC(=O)c2c(-c3ccccc3)cc(=O)n3c2CCC3)cc1OC	-12%
COc1ccc(C2Nc3ccccc3C(=O)N2CCCN(C)C)cc1COc1c(C)cc(NC(C)=O)cc1C (stereo not drawn)	4%
CN1CCN(c2ccc(-c3cccc(CN4CCOCC4)c3)cc2NC(=O)c2c[nH]c(=O)cc2C(F)(F)F)CC1	7%
O=C1c2ccccc2C(=O)c2oc(-c3ccccc3)nc21	8.8µM*	CHIKV nsP2 cell=-26%;NSP2 full ctr=?;Furin counter=-5%;NS23 peptide cs=-24%;Papain cs=-1%;nsP2pro conf qHTS=-21%;HCV NS3 counter=i
CC(C)=CCCC1(C)C=Cc2c(O)c3c(c(CC=C(C)C)c2O1)OC12C(=CC4CC1C(C)(C)OC2(C/C=C(/C)C(=O)O)C4=O)C3=O (stereo not drawn)	?	CHIKV nsP2 cell=?;NSP2 full ctr=-6%;Furin counter=-13%;NS23 peptide cs=?;Papain cs=-19%;nsP2pro conf qHTS=?;HCV NS3 counter=i
O=C(CN1CCOCC1)NC1CCc2nnc(C3CC3)n2CC1 (stereo not drawn)	0%
COc1ccc(CNC(=O)C2CCC(CNS(=O)(=O)c3ccc4c(c3)CCCC(=O)N4)CC2)cc1 (stereo not drawn)	-10%
CC1CCN(Cc2nnnn2CCCC(=O)N2CCN(CCO)CC2)CC1	i
CN1CCc2cccc3c2[C@H]1Cc1ccc(O)c(O)c1-3	3.1µM*	CHIKV nsP2 cell=?;NSP2 full ctr=26µM*;Furin counter=23µM*;NS23 peptide cs=16µM*;Papain cs=14%;nsP2pro conf qHTS=5µM*;HCV NS3 counter=i
COc1cc(O)cc(OC2OC(CO)C(O)C(O)C2O)c1 (stereo not drawn)	80%
O=C(Nc1ccc2c(c1)N(C1CCCC1)C(=O)c1ccccc1S2)c1ccccc1F	-16%
COc1ccc(NC(=O)c2[nH]c(C)c(C(C)=O)c2C)cc1[S+](=O)([O-])Nc1ccccc1C#N	1%
COCCN(C)Cc1cn(Cc2ccccc2)nc1-c1ccc2c(c1)OCO2	-8%
O=c1cc(-c2ccc(O)cc2)oc2cc(O)c(O)c(O)c12	9%
COc1cc(NC(=S)N2CCN(c3cccc(C(F)(F)F)c3)CC2)nc2ccccc12	4%
Cc1ccc(C(=O)N2CCN(c3ccc([N+](=O)[O-])cc3)CC2)cc1Cl	-6%
CN(C)c1cccc(-c2nc(N3CCC(C(N)=O)CC3)ncc2F)c1	5%
Cc1ccc(C)c(SC2=NS(=O)(=O)c3ccccc32)c1	0%
COC(=O)c1ccc(O)c2ncc(N3CC[C@@H](N)C3)cc12	i
SMILES	nsP2pro primary	others
CC(=O)N1CCn2c(nnc2-c2ccccc2)C1	-7%[39.2 µM]
Cc1ccnc(NC(=S)NC2CCCN(c3cccc(C(F)(F)F)c3)C2)c1 (stereo not drawn)	4%
CC(C)(C)c1nc(C(=O)NCc2cccnc2)n2ccccc12	-21%
CC(C)=CCCC1(C)C=Cc2c(c(C)cc3c2[nH]c2ccccc23)O1 (stereo not drawn)	0%
CC1CCC(=O)CC(O)C(O)CC(=O)O1 (stereo not drawn)	?	CHIKV nsP2 cell=0%;NSP2 full ctr=5%;Furin counter=-7%;NS23 peptide cs=-9%;Papain cs=-6%;nsP2pro conf qHTS=-20%;HCV NS3 counter=i
Cc1ccc(C(=O)N2CC(CN3C(=O)c4c(c(C)nn4-c4ccccc4)C3C3CC3)C2)cc1 (stereo not drawn)	2%
NNc1ccc(NC(=O)c2cccs2)cn1	i
C=C1C[C@]23C[C@H]1CC[C@H]2[C@@]1(C)CCC[C@@]2(C)C(=O)O[C@@H]([C@@H]3O)[C@@H]12	-13%
COC(=O)C1=C(C)NC(C)=C(C(=O)OC(C)C)C1c1cccc2nonc12 (stereo not drawn)	-2%
C=C1CC[C@H]2[C@@](C)(CCC(O)[C@@]2(C)CO)[C@@H]1/C=C/C(=C\C(=O)O)C(=O)O (stereo partly drawn)	18%
COc1cccc(CNc2ccc(S(=O)(=O)Nc3nc(C)cs3)cc2)c1O	3%
CCN1CCN(c2ncc3c(n2)CCN(Cc2sccc2C)C3)CC1	7%	CHIKV nsP2 cell=?;NSP2 full ctr=12µM*;Furin counter=-9%;NS23 peptide cs=?;Papain cs=-4%;nsP2pro conf qHTS=?;HCV NS3 counter=6.5µM*
COc1cc2c(Nc3cc(F)c(Cl)c(Cl)c3)ncnc2cc1OCC1CCCN(C)CCC1	262%
Cc1cc(OCC(=O)N2CCN(CCc3ccncc3)CC2)ccc1Cl	-14%
CCNC(=O)N1CCOc2ccc(CCC(=O)N3CCCCC3c3cccnc3)cc2C1 (stereo not drawn)	i
CC(C)(C)OC(=O)N1CCN(c2ccc(NCc3ccc4c(c3)OCO4)cc2)CC1	?	CHIKV nsP2 cell=6.5µM*;NSP2 full ctr=0%;Furin counter=-12%;NS23 peptide cs=-22%;Papain cs=3%;nsP2pro conf qHTS=-6%;HCV NS3 counter=i
CC(=O)c1cccc(NC(=O)NC[C@H]2C[C@@H]3CCN2C[C@@H]3c2cc(-c3ccc(F)cc3)nc(C)n2)c1	i
Cc1nnc(-c2cnn(C)c2N)o1	-4%
O=C(COc1ccc(Cl)cc1)NC1CCC(NC(=O)COc2ccc(Cl)cc2)CC1 (stereo not drawn)	-12%
